Assay outcomes from PubChem BioAssay.
CD40 NFkB inh: CD40 pathway inhibition in BL2 cells; BL2 NF-kB luciferase reporter, CD40L-induced, 4 h; inhibition, % at 10 µM; 83,000 tested, 0.94% active;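 active = mean inhibition of at least 50% with a set share of replicates also reaching that level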
Of the large screens only hits and unclear results are named; the others gave an inactive call; [ ] = another dose, or the depositor's remark. The entries come from a sample that favours hits as a whole.

C[C@H](CO)N1C[C@H](C)[C@@H](CN(C)C(=O)Oc2ccccc2)OCc2ccccc2-c2c(n(C)c3ccccc23)C1=O	none
O=C(O)[C@H]1[C@H](CO)[C@H]2Cn3c(ccc(-c4ccc(F)cc4)c3=O)[C@@H]1N2CC1CCCC1	none
COc1ccc(OC(=O)N(C)C[C@@H]2OCc3ccccc3-c3c(n(C)c4ccccc34)C(=O)N([C@@H](C)CO)C[C@@H]2C)cc1	none
COC(=O)[C@@H]1[C@@H](CO)[C@@H]2Cn3c(ccc(-c4cncnc4)c3=O)[C@H]1N2S(=O)(=O)c1ccccc1C	none
COC(=O)C=CC(=O)NC1CCC2(O)C3Cc4ccc(O)c5c4C2(CCN3CC2CC2)C1O5 (configuration not stated)	none
NC(=O)c1c(Br)n(C2OC(CO)C(O)C2O)c2ncnc(N)c12 (configuration not stated)	CD40 NFkB inh 56
CC(C)NC(=O)N1C[C@@H]2C(c3ccc(Br)cc3)[C@H](C1)N2C (some centres not stated)	none
Cc1ccc(OC(=O)N(C)C[C@H]2OCc3ccccc3-c3c(n(C)c4ccccc34)C(=O)N([C@@H](C)CO)C[C@H]2C)cc1	none
O=C(Cc1ccncc1)N1CCCCN2[C@H](CO)[C@@H](c3ccc(-c4ccncc4)cc3)[C@H]2C1	none
OCC1OC(n2cnc3cc(Cl)c(Cl)cc32)C(O)C1O (configuration not stated)	CD40 NFkB inh 47
CCCNC(=O)[C@@H]1[C@@H](CO)[C@@H]2Cn3c(cccc3=O)[C@@H]2N1C	none
Cc1cccc(C(C)c2cnc[nH]2)c1C (configuration not stated)	none
CC1=CC2OC3CC4OC(=O)C=CC=CC(C(C)O)OCC(O)C5(C)OC5C(=O)OCC2(CC1O)C4(C)C31CO1 (configuration not stated)	CD40 NFkB inh 86
CN(C(=O)Cc1ccccc1)C(CN1CCCC1)c1ccccc1 (configuration not stated)	none
CN1[C@@H](CO)[C@@H]2c3ccccc3NC[C@@H]21	none
COc1cc2c(cc1O)C(CCc1ccc(Cl)cc1)N(C)CC2 (configuration not stated)	none
CC1CCOC(=O)C=CC=CC(=O)OC2CC3OC4C5OC5(C)C(O)CC4(COC(=O)C1O)C2(C)C31CO1 (configuration not stated)	CD40 NFkB inh 95
CCOC(=O)c1ncn2c1C1CCCN1C(=O)c1cc(OC)ccc1-2 (configuration not stated)	none
CC=Cc1ccc2n(c1=O)C[C@H]1[C@H](CO)[C@@H](C(=O)N(C)C)N[C@@H]21 (mixture of isomers)	none
COC(=O)[C@@H]1[C@@H](CO)[C@@H]2Cn3c(ccc(-c4cccc(F)c4)c3=O)[C@H]1N2Cc1cccnc1	none
CS(=O)(=O)N1C[C@@H]2C(c3ccc(Br)cc3)[C@H](C1)N2CC1CC1 (some centres not stated)	none
CC(=O)N1C[C@@H]2C(c3ccccc3)[C@H](C1)N2CC1CC1 (some centres not stated)	none
O=C(O)[C@H]1[C@H](CO)[C@H]2Cn3c(ccc(-c4ccncc4)c3=O)[C@@H]1N2C(=O)C1CCCCC1	none
O=C(C1CC1)N1C[C@@H]2N[C@H](C1)C2c1ccc(-c2cncnc2)cc1 (some centres not stated)	none
COC(=O)[C@H]1[C@H](CO)[C@H]2Cn3c(ccc(-c4ccccc4)c3=O)[C@@H]1N2S(=O)(=O)c1ccccc1C	none
Cc1ccc(OC(=O)N(C)C[C@H]2OCc3ccccc3-c3c(n(C)c4ccccc34)C(=O)N([C@H](C)CO)C[C@H]2C)cc1	none
c1ccc(CC(c2ccccc2)N2CCCCC2)cc1 (configuration not stated)	none
CC1=C(O)C(=O)C=C2C1=CC=C1C2(C)CCC2(C)C3CC(C)(C(=O)O)CCC3(C)CCC12C (configuration not stated)	CD40 NFkB inh 109.7
C[C@@H]1CN([C@@H](C)CO)C(=O)c2c(c3ccccc3n2C)-c2ccccc2CO[C@H]1CN(C)C(=O)Oc1ccccc1	none
NC(=NCCc1ccc(I)cc1)SCCCc1cnc[nH]1	none
CN(C)CCN(C)CCc1ccc(Cl)c(Cl)c1	none
O=C(Cc1ccccn1)N1CCCCN2[C@H](CO)[C@H](c3ccc(-c4ccccc4F)cc3)[C@H]2C1	none
Cn1ncnc2c(=O)n(C)c(=O)nc1-2	CD40 NFkB inh 86.0
Clc1ccc(CSC(Cn2ccnc2)c2ccc(Cl)cc2Cl)cc1 (configuration not stated)	CD40 NFkB inh 49
CC(C)NC(=O)N1C[C@@H]2C(c3ccc(Br)cc3)[C@H](C1)N2CC1CC1 (some centres not stated)	none
COC(=O)[C@H]1[C@H](CO)[C@H]2Cn3c(ccc(-c4cccc(C(=O)N(C)C)c4)c3=O)[C@@H]1N2C(=O)NC(C)C	none
CC(C)NC(=O)N1C[C@@H]2C(c3ccccc3)[C@H](C1)N2CC1CC1 (some centres not stated)	none
CC(C)(C)n1cc(C(=O)c2ccc3ccccc3c2O)cn1	CD40 NFkB inh 54.5
COc1ccc2[nH]c(C)c(CCNCc3cn(C)c4ccccc34)c2c1	none
CC1CC(C)(O)CC(C(O)CC2CC(=O)NC(=O)C2)C1=O (configuration not stated)	CD40 NFkB inh 96
Fc1ccc(C(OCCN2CCN(C/C=C/c3ccccc3)CC2)c2ccc(F)cc2)cc1	none
COC(=O)[C@@H]1[C@@H](CO)[C@@H]2Cn3c(ccc(-c4ccccc4F)c3=O)[C@H]1N2Cc1cccnc1	none
CN1C2CN(CC(F)(F)F)CC1C2c1ccc(Br)cc1 (configuration not stated)	none
CC(=O)N1C[C@@H]2C(c3ccc(Br)cc3)[C@H](C1)N2CC1CC1 (some centres not stated)	none
c1ccc(Cn2ccnc2)cc1	none
COC(=O)[C@@H]1[C@@H](CO)[C@@H]2Cn3c(ccc(-c4ccccc4F)c3=O)[C@H]1N2C(C)=O	none
CCCCC1C(=O)NC(=S)N(C)C1=O (configuration not stated)	CD40 NFkB inh 33
COc1ccc2[nH]cc(CCN)c2c1	none
O=C(O)[C@@H]1[C@@H](CO)[C@@H]2Cn3c(ccc(-c4cccnc4)c3=O)[C@H]1N2C(=O)Nc1cc(F)ccc1F	none
Cc1ccc(OC(=O)N(C)C[C@H]2OCc3ccccc3-c3c(n(C)c4ccccc34)C(=O)N([C@@H](C)CO)C[C@@H]2C)cc1	none
O=C(Cc1ccccn1)N1CCCCN2[C@H](C1)[C@H](c1ccc(Br)cc1)[C@@H]2CO	none
O=C(O)[C@@H]1[C@@H](CO)[C@@H]2Cn3c(ccc(-c4ccccc4)c3=O)[C@H]1N2C(=O)C1CCCCC1	none
Cc1ccc(OC(=O)N(C)C[C@@H]2OCc3ccccc3-c3c(n(C)c4ccccc34)C(=O)N([C@@H](C)CO)C[C@H]2C)cc1	CD40 NFkB inh 55[25 µM]
Cc1ccc(OC(=O)N(C)C[C@H]2OCc3cnnn3CCCC(=O)N([C@@H](C)CO)C[C@@H]2C)cc1	none
CCOC(=O)c1cnc(SCc2ccc(Cl)c(Cl)c2)nc1N1CC1	none
CN1[C@@H]2c3cccc(=O)n3C[C@H]1[C@H](CO)[C@H]2C(=O)NCC1CC1	none
O=C(C1CC1)N1C[C@@H]2N[C@H](C1)[C@@H]2c1ccc(-c2ccncc2)cc1	CD40 NFkB inh 69.9
CC(C)C1(NC(=O)C2CC3c4cccc5[nH]cc(c45)CC3N(C)C2)OC2(O)C3CCCN3C(=O)C(Cc3ccccc3)N2C1=O (configuration not stated)	none
Cc1cccc(S(=O)(=O)N2[C@@H]3c4ccc(-c5ccc(F)cc5)c(=O)n4C[C@H]2[C@H](CO)[C@H]3C(=O)O)c1	none
